# Key:
# [1] = molecular target: T1, Mitogen-activated protein kinase 12 (Homo sapiens) (UniProt P53778); settings: at 1 µM
# T1 sequence (whole entry): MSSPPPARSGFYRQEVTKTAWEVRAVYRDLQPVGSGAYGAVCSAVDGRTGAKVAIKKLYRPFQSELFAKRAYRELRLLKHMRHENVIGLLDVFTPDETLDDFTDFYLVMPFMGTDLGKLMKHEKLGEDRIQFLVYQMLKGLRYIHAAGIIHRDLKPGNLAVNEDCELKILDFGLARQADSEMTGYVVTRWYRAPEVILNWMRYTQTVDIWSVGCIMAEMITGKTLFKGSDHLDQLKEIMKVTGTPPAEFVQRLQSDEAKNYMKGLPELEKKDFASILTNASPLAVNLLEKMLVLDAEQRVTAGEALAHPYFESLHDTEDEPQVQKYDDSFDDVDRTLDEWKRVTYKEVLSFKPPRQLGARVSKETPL
# [2] = molecular target: T1, Mitogen-activated protein kinase 12 (Homo sapiens); settings: at 10 µM
Compound,residual activity [1],residual activity [2]
O=c1c2ccccc2[nH]c(=S)n1CCN1CCC(=C(c2ccc(F)cc2)c2ccc(F)cc2)CC1,115%,90%
Oc1c2ccccc2c2c3c(cccc13)N=N2,82%,61%
COc1cccc(-c2cc(=O)c3ccccc3o2)c1N,102%,96%
COc1ccc(S(=O)(=O)N(CCO)c2ccccc2CN(C)C/C=C/c2ccc(Cl)cc2)cc1,99%,95%
O=C(Nc1cccc(Nc2nccc(Nc3cccc(C(F)(F)F)c3)n2)c1)C1CC1,98%,95%
COc1cc2ncnc(Nc3ccc(Oc4ccccc4)cc3)c2cc1OC,108%,101%
Nc1nc(Nc2ccc(S(N)(=O)=O)cc2)nn1C(=O)c1c(F)cccc1F,,67%
O=C1Nc2cc(Br)ccc2/C1=C1/Nc2ccccc2/C1=N\O,95%,94%
Cc1ccc(S(=O)(=O)/C=C/C#N)cc1,92%,92%
O=C1C(Cl)=C(N2C(=O)CCC2=O)C(=O)c2ccccc21,96%,99%
CO[C@H]1C[C@@H]2CC[C@@H](C)[C@@](O)(O2)C(=O)C(=O)N2CCCC[C@H]2C(=O)O[C@H]([C@H](C)C[C@@H]2CC[C@@H](O)[C@H](OC)C2)CC(=O)[C@H](C)/C=C(\C)[C@@H](O)[C@@H](OC)C(=O)[C@H](C)C[C@H](C)/C=C/C=C/C=C/1C,95%,94%
CN(C)CCCn1cc(C2=C(c3c[nH]c4ccccc34)C(=O)NC2=O)c2ccccc21,125%,131%
O=c1cc(-c2cccc3c2Sc2ccccc2S3)oc(N2CCOCC2)c1,104%,101%
O=[N+]([O-])c1ccc(-c2nc(-c3ccc(F)cc3)c(-c3ccncc3)[nH]2)cc1,101%,93%
CN(C)c1ccc(/C=C2\C(=O)Nc3ccccc32)cc1,113%,83%
Oc1cccc(-c2nc(N3CCOCC3)c3oc4ncccc4c3n2)c1,,86%

Compound,residual activity [1],residual activity [2]
CO[C@@H]1[C@H](N(C)C(=O)c2ccccc2)C[C@H]2O[C@]1(C)n1c3ccccc3c3c4c(c5c6ccccc6n2c5c31)C(=O)NC4,104%,87%
O=Nc1c(-c2c(O)[nH]c3ccccc23)[nH]c2ccccc12,95%,84%
N#C/C(=C1/Nc2ccccc2S1)c1ccnc(NCCc2cccnc2)n1,96%,72%
Cc1nc(-c2ccccc2)c(-c2ccncc2)o1,106%,103%
O=C1NC(=O)C(c2cn(CCCn3ccnc3)c3ccccc23)=C1Nc1ccccc1,104%,100%
O=c1cc(N2CCOCC2)oc2c1ccc1ccccc12,104%,90%
Cc1cc2ncc(-c3ccccc3)nc2cc1C,100%,100%
CC#CC(=O)Nc1cc2c(Nc3ccc(F)c(Cl)c3)ncnc2cn1,103%,95%
Ic1cccc(CSc2nnc(-c3ccncc3)o2)c1,88%,93%
Nc1ncnc2[nH]nc(Nc3ccc(F)cc3)c12,101%,96%
N#CC(C#N)=C(N)/C(C#N)=C/c1ccc(O)cc1,,92%
CC(C)c1nn(-c2c(Cl)cccc2Cl)c2nc(Cc3ccc(OCCO)cc3)[nH]c(=O)c12,105%,101%
CC(C)(C)n1nc(Cc2cccc3ccccc23)c2c(N)ncnc21,100%,98%
CCCC(=O)Oc1ccc2[nH]c(C(=O)c3cc4ccccc4[nH]3)cc2c1,96%,98%
Cn1sc(=O)n(Cc2ccccc2)c1=O,90%,97%
